Where “and” joins values, the source holds several entries; their conditions need not be identical. Equal entries are not always repeated. Records with an inconclusive call do not appear. Calls of active or inactive are those of the source.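 Rule for the calls, unless noted: active = normalized viability below 100% at a tested concentration; inactive = the rest.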
What was measured:
[1] = viability loss in pontine glioma line – cell-based, SU-DIPG-XXV, MIPE5.0, CellTiter-Glo, qHTS, dose response (AID 1347065; cut-off not given, nearly all actives have AC50 up to about 26 µM;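 note: cells exposed to compound for 48 hours before ATP readout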); details: CellTiter-Glo ATP luminescence
[2] = growth inhibition of DIPG cells – cell-based, MIPE4.0 library, CellTiter-Glo luminescence, qHTS (AID 1347066; cut-off not given, nearly all actives have AC50 up to about 30 µM;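 note: cells exposed to compound for 48 hours before readout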); details: SU-DIPG-VI viability, CellTiter-Glo ATP luminescence
[3] = JHH-DIPG-1 glioma cell viability, MIPE5.0 library, CellTiter-Glo luminescence, qHTS (AID 1347067; cut-off not given, nearly all actives have AC50 up to about 26 µM;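 note: cells exposed to compound for 48 hours before readout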); details: JHH-DIPG-1 glioma viability, CellTiter-Glo ATP luminescence
[4] = growth inhibition of DIPG cells – cell-based, MIPE5.0 library, qHTS (AID 1347068; cut-off not given, nearly all actives have IC50 up to about 30 µM); details: SU-DIPG-XXV viability
[5] = viability loss with induced miR-34 in A549 – imaging, A549 dox-inducible miR-34, nuclei and caspase counts, primary screen (AID 1347080;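 active = compounds whose cell count with miR-34 switched on is under 0.7 times the count with it off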); details: A549 miR-34 inducible, Hoechst nuclei count, 48 h
[6] = compounds altering HSF1 focus formation in cells – imaging, Selleck Cancer Library (AID 1347162; in the data active = plate-normalised HSF1 focus index below about 0.46); details: human cells, HSF1 nuclear foci imaging, at 10 µM; SSMD: measured here: HSF1 foci SSMD mean; cell count: measured here: cell number; plate-normalised HSF1 focus index: stronger effect = lower value
[7] = MELAS cybrid and Rieske KO viability enhancers – cell-based, MELAS cybrids, Rieske KO mouse fibroblasts, CellTiter-Glo, primary screen (AID 1508586;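 active = mean z-score across replicates of 1.96 or higher in either the MELAS or the Rieske mutant cell line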;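 note: z relative to plate mean and SD of compound and empty wells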); details: low glucose
[8] = drug combination growth inhibition, ovarian cancer – cell-based, oncology-focused library, rucaparib conditional, profiling panel (AID 1508598); details: patient-derived ovarian cancer cells, CellTiter-Glo viability, 144 h, stronger effect = lower value
[9] = target: NAD(+) hydrolase SARM1 (Homo sapiens) (UniProt Q6SZW1); experiment: blocking NAD cleavage by SARM1 SAM-TIR – cell lysate, NAD-Glo luminescence (AID 1508614;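 active = compound whose remaining NAD level is above about 45 nM, limit read from the data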;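 note: higher remaining NAD means stronger inhibition of SARM1 NADase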); details: SAM-TIR HEK293T lysate NADase, at 1 µM, stronger effect = higher value
[10] = galactose survival enhancers in mitochondrial complex I cybrids – cell-based, galactose medium, ATP luminescence, primary screen (AID 1645843;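 active = z-score of at least 1.8 in each of two replicates, scored against plate mean and spread of sample wells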;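 note: positive z means more ATP and so rescue of galactose-driven cybrid death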); details: complex I mutant cybrid cells, 72 h, stronger effect = higher value
[11] = target: Mitogen-activated protein kinase 7 (Homo sapiens) (UniProt Q13164); experiment: Gal4-ERK5 driven luciferase induction – cell-based, HTS, primary screen (AID 1508626;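 active = luciferase signal above three times the same-plate solvent-only control wells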;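 note: luciferase driven by Gal4-ERK5 fusion binding five Gal4 sites before minimal TATA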); details: HeLa Gal4-ERK5 transactivation, 18 h, at 5 µM, stronger effect = higher value
[12] = blockers of cellular phospholipid synthesis – cell-based, LOPAC library, screen 4, primary screen (AID 1347384; call rule not given here); details: animal cells, phospholipid biosynthesis inhibition screen; at 10 µM
[13] = stronger effect = lower value, cell number ratio, induced over uninduced
[14] = measured here: relative caspase fold change +Dox/-Dox
[15] = measured here: total cells with miR-34 induction, stronger effect = lower value
[16] = measured here: total cells without miR-34 induction
[17] = MELAS cybrid survival, CellTiter-Glo 48 h, stronger effect = higher value
[18] = Rieske KO mouse fibroblast survival, CellTiter-Glo 72 h

Sequence of NAD(+) hydrolase SARM1 (Homo sapiens) (Q6SZW1 whole entry, looked up): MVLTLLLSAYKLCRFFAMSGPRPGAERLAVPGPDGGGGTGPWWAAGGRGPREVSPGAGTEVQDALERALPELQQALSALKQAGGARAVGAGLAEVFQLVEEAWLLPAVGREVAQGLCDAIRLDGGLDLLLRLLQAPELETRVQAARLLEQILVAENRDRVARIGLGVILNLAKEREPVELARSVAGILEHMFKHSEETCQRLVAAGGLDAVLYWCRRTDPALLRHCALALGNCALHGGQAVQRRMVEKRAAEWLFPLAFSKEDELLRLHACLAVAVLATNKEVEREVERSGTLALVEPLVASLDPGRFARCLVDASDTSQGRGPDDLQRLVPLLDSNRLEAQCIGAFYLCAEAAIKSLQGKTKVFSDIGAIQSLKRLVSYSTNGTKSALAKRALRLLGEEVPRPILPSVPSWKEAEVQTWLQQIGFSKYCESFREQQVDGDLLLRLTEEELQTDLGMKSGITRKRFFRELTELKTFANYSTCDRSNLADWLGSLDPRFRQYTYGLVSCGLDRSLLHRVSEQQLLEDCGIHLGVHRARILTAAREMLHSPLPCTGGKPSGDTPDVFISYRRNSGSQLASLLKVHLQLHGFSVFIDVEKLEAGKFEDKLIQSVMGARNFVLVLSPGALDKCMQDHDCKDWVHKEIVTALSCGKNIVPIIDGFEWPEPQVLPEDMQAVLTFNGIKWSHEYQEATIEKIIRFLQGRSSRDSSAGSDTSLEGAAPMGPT
Sequence of Mitogen-activated protein kinase 7 (Homo sapiens) (Q13164 whole entry, looked up, the tested form may be a part): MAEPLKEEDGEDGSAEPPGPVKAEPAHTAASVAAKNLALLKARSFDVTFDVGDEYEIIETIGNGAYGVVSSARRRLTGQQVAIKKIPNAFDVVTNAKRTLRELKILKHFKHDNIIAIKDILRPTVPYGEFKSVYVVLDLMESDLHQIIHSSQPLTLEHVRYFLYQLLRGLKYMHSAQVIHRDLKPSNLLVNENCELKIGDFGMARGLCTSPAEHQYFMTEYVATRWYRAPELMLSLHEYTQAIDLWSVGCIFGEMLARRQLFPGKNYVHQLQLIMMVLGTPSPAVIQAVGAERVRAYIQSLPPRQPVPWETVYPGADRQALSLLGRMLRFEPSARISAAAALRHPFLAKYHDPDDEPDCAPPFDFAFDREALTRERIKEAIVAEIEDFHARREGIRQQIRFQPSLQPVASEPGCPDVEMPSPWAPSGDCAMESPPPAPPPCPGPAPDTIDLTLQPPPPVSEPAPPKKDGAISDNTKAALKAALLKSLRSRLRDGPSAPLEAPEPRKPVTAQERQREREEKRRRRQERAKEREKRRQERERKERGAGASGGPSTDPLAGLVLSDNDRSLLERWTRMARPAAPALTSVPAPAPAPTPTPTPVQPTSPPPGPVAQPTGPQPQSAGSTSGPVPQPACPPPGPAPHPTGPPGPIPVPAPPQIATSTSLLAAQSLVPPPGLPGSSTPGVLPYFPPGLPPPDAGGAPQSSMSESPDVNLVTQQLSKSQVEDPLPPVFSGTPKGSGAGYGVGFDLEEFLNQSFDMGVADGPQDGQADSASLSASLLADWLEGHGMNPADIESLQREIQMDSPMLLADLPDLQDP

Structure (SMILES): CC(C)(C#N)c1cc(Cn2cncn2)cc(C(C)(C)C#N)c1
- outcome [1]: inactive
- outcome [2]: inactive
- outcome [3]: inactive
- outcome [4]: inactive
- fold change [5, 13]: 0.875 (inactive) and 0.939 (inactive) and 0.952 (inactive)
- fold change [5, 14]: 1 and 1.14
- cell count [5, 15]: 8530 and 7350 and 9720
- cell count [5, 16]: 9750 and 7820 and 10200
- SSMD [6]: 1.85
- cell count [6]: 7640
- plate-normalised HSF1 focus index [6]: 1.07 (inactive)
- z-score [7, 17]: -0.386 (inactive) and -0.452 (inactive) and -0.582 (inactive)
- z-score [7, 18]: 0.599 and -0.518 and -0.151
- viability ([8]; at 0.000305 µM, OCI-C5x cells, with rucaparib 10 µM, 100% = cells with rucaparib alone): 109% (inactive)
- viability ([8]; at 0.000305 µM, OCI-C5x cells, without rucaparib): 102% (inactive)
- viability ([8]; at 0.000305 µM, OCI-P5x cells, with rucaparib 20 µM, 100% = cells with rucaparib alone): 98.5% (active)
- viability ([8]; at 0.000305 µM, OCI-P5x cells, without rucaparib): 90.6% (active)
- viability ([8]; at 0.00122 µM, OCI-C5x cells, with rucaparib 10 µM, 100% = cells with rucaparib alone): 107% (inactive)
- viability ([8]; at 0.00122 µM, OCI-C5x cells, without rucaparib): 98.9% (active)
- viability ([8]; at 0.00122 µM, OCI-P5x cells, with rucaparib 20 µM, 100% = cells with rucaparib alone): 102% (inactive)
- viability ([8]; at 0.00122 µM, OCI-P5x cells, without rucaparib): 95.3% (active)
- viability ([8]; at 0.00488 µM, OCI-C5x cells, with rucaparib 10 µM, 100% = cells with rucaparib alone): 115% (inactive)
- viability ([8]; at 0.00488 µM, OCI-C5x cells, without rucaparib): 107% (inactive)
- viability ([8]; at 0.00488 µM, OCI-P5x cells, with rucaparib 20 µM, 100% = cells with rucaparib alone): 104% (inactive)
- viability ([8]; at 0.00488 µM, OCI-P5x cells, without rucaparib): 100% (inactive)
- viability ([8]; at 0.0195 µM, OCI-C5x cells, with rucaparib 10 µM, 100% = cells with rucaparib alone): 113% (inactive)
- viability ([8]; at 0.0195 µM, OCI-C5x cells, without rucaparib): 107% (inactive)
- viability ([8]; at 0.0195 µM, OCI-P5x cells, with rucaparib 20 µM, 100% = cells with rucaparib alone): 110% (inactive)
- viability ([8]; at 0.0195 µM, OCI-P5x cells, without rucaparib): 104% (inactive)
- viability ([8]; at 0.0781 µM, OCI-C5x cells, with rucaparib 10 µM, 100% = cells with rucaparib alone): 105% (inactive)
- viability ([8]; at 0.0781 µM, OCI-C5x cells, without rucaparib): 109% (inactive)
- viability ([8]; at 0.0781 µM, OCI-P5x cells, with rucaparib 20 µM, 100% = cells with rucaparib alone): 108% (inactive)
- viability ([8]; at 0.0781 µM, OCI-P5x cells, without rucaparib): 109% (inactive)
- viability ([8]; at 0.313 µM, OCI-C5x cells, with rucaparib 10 µM, 100% = cells with rucaparib alone): 103% (inactive)
- viability ([8]; at 0.313 µM, OCI-C5x cells, without rucaparib): 108% (inactive)
- viability ([8]; at 0.313 µM, OCI-P5x cells, with rucaparib 20 µM, 100% = cells with rucaparib alone): 112% (inactive)
- viability ([8]; at 0.313 µM, OCI-P5x cells, without rucaparib): 113% (inactive)
- viability ([8]; at 1.25 µM, OCI-C5x cells, with rucaparib 10 µM, 100% = cells with rucaparib alone): 115% (inactive)
- viability ([8]; at 1.25 µM, OCI-C5x cells, without rucaparib): 115% (inactive)
- viability ([8]; at 1.25 µM, OCI-P5x cells, with rucaparib 20 µM, 100% = cells with rucaparib alone): 111% (inactive)
- viability ([8]; at 1.25 µM, OCI-P5x cells, without rucaparib): 112% (inactive)
- viability ([8]; at 5 µM, OCI-C5x cells, with rucaparib 10 µM, 100% = cells with rucaparib alone): 130% (inactive)
- viability ([8]; at 5 µM, OCI-C5x cells, without rucaparib): 115% (inactive)
- viability ([8]; at 5 µM, OCI-P5x cells, with rucaparib 20 µM, 100% = cells with rucaparib alone): 115% (inactive)
- viability ([8]; at 5 µM, OCI-P5x cells, without rucaparib): 109% (inactive)
- remaining NAD [9]: 10 nM (inactive)
- z-score [10]: 0.695 (inactive) and 0.735 (inactive)

Structure (SMILES): CCOc1cc(CC(=O)N[C@@H](CC(C)C)c2ccccc2N2CCCCC2)ccc1C(=O)O
- outcome [1]: inactive
- outcome [2]: inactive
- outcome [3]: inactive
- outcome [4]: inactive
- fold change [5, 13]: 0.924 (inactive) and 0.888 (inactive) and 0.976 (inactive)
- fold change [5, 14]: 0.881 and 1.49 and 4.38
- cell count [5, 15]: 8510 and 8490 and 12000
- cell count [5, 16]: 9210 and 9560 and 12300
- z-score [7, 17]: -0.407 (inactive)
- z-score [7, 18]: 0.416
- remaining NAD [9]: 10 nM (inactive)
- z-score [10]: 3.92 (active)

Structure (SMILES): Cc1cnc(C(=O)O)c[n+]1[O-]
- outcome [1]: inactive
- outcome [2]: inactive
- outcome [3]: inactive
- outcome [4]: inactive
- fold change [5, 13]: 0.836 (inactive) and 0.829 (inactive)
- fold change [5, 14]: 0.776 and 1.63
- cell count [5, 15]: 6980 and 9220
- cell count [5, 16]: 8340 and 11100
- z-score [7, 17]: 0.0931 (inactive) and 0.196 (inactive) and -0.0621 (inactive)
- z-score [7, 18]: -1.45 and -0.0767 and -0.000299
- remaining NAD [9]: 10 nM (inactive)
- z-score [10]: 0.95 (inactive)

Structure (SMILES): O=C(O)c1cn(-c2ccc(F)cc2)c2cc(N3CCNCC3)c(F)cc2c1=O
- outcome [1]: inactive
- outcome [2]: inactive
- outcome [3]: inactive
- outcome [4]: inactive
- fold change [5, 13]: 0.867 (inactive) and 0.86 (inactive)
- fold change [5, 14]: 3.37 and 1.06
- cell count [5, 15]: 11600 and 8760
- cell count [5, 16]: 13400 and 10200
- z-score [7, 17]: 0.702 (inactive) and 0.944 (inactive)
- z-score [7, 18]: 0.262 and 0.886
- remaining NAD [9]: 14 nM (inactive)
- luciferase signal [11]: 72 AU (inactive)
- z-score [10]: 0.12 (inactive)

Structure (SMILES): Cn1cnc2c1c(=O)[nH]c(=O)n2C
- outcome [1]: inactive
- AC50 [2]: 20.9 µM (active)
- outcome [3]: inactive
- outcome [4]: inactive
- fold change [5, 13]: 0.912 (inactive) and 0.854 (inactive) and 0.906 (inactive)
- fold change [5, 14]: 0.922 and 1.4 and 3.48
- cell count [5, 15]: 9550 and 8390 and 11600
- cell count [5, 16]: 10500 and 9820 and 12900
- outcome [12]: inactive
- z-score [7, 17]: -0.269 (inactive)
- z-score [7, 18]: -0.702
- remaining NAD [9]: 10 nM (inactive)
- luciferase signal [11]: 60 AU (inactive)
- z-score [10]: 0.475 (inactive)

Reference: PubChem BioAssay
